SMILES strings stand for the structures. Activity calls are given as the source filed them. A call without a number means that no potency is given here. Calls follow the shape of the full dose curve.

The target of this test is Gonadotropin-releasing hormone receptor (Homo sapiens) (UniProt P30968). The test is described as follows: Human gonadotropin-releasing hormone receptor (GnRHR) small molecule agonists, calcium flux assay in GnRHR-HEK293 cells (AID 1920063). Also: nearly all actives have a fitted effect of over 35% in size. To be noted: calcium flux fluorescence, agonist mode; series mostly up to 57.6 µM. Summed up: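 HEK293 cells stably expressing human GnRHR were dye-loaded for 1 h at 37 C. Compound was added in agonist mode and fluorescence (Ex/Em 480/540) recorded kinetically for 3 min. Fifteen concentrations, triplicates.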
Chain of Gonadotropin-releasing hormone receptor (Homo sapiens) (P30968 whole entry, looked up): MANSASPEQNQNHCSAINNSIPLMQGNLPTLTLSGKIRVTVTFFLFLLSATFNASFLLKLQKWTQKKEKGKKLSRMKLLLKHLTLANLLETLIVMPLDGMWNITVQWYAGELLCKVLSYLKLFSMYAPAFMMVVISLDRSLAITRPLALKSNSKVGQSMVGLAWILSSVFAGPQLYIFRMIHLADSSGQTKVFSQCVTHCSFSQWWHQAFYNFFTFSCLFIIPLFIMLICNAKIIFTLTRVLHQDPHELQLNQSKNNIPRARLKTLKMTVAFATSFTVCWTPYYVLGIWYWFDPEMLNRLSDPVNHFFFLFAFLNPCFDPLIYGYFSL
As for `CC(=O)O[C@]1(C(C)=O)CC[C@H]2[C@@H]3C[C@H](C)C4=CC(=O)CC[C@]4(C)[C@H]3CC[C@@]21C`, the Potency entry was “inactive”.

For `COC(=O)c1ccc(O)cc1`, the Potency result was “inactive”. The entry for `CC(=O)CC(C)(C)O` is “inactive”; for `O=c1[nH]cc(F)c(=O)[nH]1` it is “inactive”.

As to `COc1ccc(Cl)cc1C(=O)NCCc1ccc(S(=O)(=O)NC(=O)NC2CCCCC2)cc1`, the Potency result is “inactive”. The entry for `CC(=O)OC/C=C(C)/C=C/C=C(C)/C=C/C1=C(C)CCCC1(C)C` is “inactive”. The entry for `CCCCCCCCCCN` is “inactive”; for `C[C@H]1C[C@H]2[C@@H]3CCC4=CC(=O)C=C[C@]4(C)[C@@]3(F)[C@@H](O)C[C@]2(C)[C@@]1(O)C(=O)CO` it is “inactive”; for `CCCCN(CCCC)CCCC` it is “inactive”. The entry for `CCCCCCC(C)O` (stereo not given) is “inactive”; for `O=[Se](O)O` it is “inactive”; for `Cc1ccc(S(=O)(=O)NCl)cc1` it is “inactive”. Regarding `CC(=O)O[C@]1(C(C)=O)CC[C@H]2[C@@H]3C=C(Cl)C4=CC(=O)CC[C@]4(C)[C@H]3CC[C@@]21C`, the Potency entry was “inactive”. The entry for `CCC(C)C=O` (stereo not given) is “inactive”; for `CC1(C)S[C@@H]2[C@H](NC(=O)[C@H](N)c3ccccc3)C(=O)N2[C@H]1C(=O)O` it is “inactive”; for `CC(C)[N+](C)(CCOC(=O)C1c2ccccc2Oc2ccccc21)C(C)C` it is “inactive”. The entry for `CC(C)(C)NC(=O)[C@H]1CC[C@H]2[C@@H]3CC[C@H]4NC(=O)C=C[C@]4(C)[C@H]3CC[C@]12C` is “inactive”; for `Cn1c(=O)c2[nH]cnc2n(C)c1=O` it is “inactive”.

As for `CCCCC/C=C\C/C=C\CCCCCCCC(=O)O`, the Potency entry is “inactive”. The entry for `CCCc1c(OCCCCc2nn[nH]n2)ccc(C(C)=O)c1O` is “inactive”; for `CC(=O)c1ccc(O)cc1` it is “inactive”; for `NC(=O)c1ccccc1O` it is “inactive”.

As for `CC(C)CC(C)CC(O)CC(C)C` (stereo not given), the Potency result is “inactive”. The entry for `C[C@]12CCC(=O)C=C1CC[C@@H]1[C@@H]2C(=O)C[C@@]2(C)[C@H]1CC[C@]2(O)C(=O)CO` is “inactive”; for `CC(=O)Nc1ccc(C(=O)O)cc1` it is “inactive”. The entry for `Nc1c2c(nc3ccccc13)CCCC2` is “inactive”; for `C[C@H]1C[C@@H]2[C@H]([C@@H](O)C[C@@]3(C)[C@H]2CC[C@]3(O)C(=O)CO)[C@@]2(C)C=CC(=O)C=C12` it is “inactive”.

`C=CCNC(N)=S`: the Potency entry is “inactive”. The entry for `CC(=O)Nc1ccc(C(=O)CCl)cc1` is “inactive”; for `CCOC(N)=O` it is “inactive”; for `NC(=O)NO` it is “inactive”.

Consider `O=C(O)CN(CC(=O)O)CC(=O)O`, for which the Potency result is “inactive”. The entry for `CN1C(C(=O)Nc2ccccn2)=C(O)c2ccccc2S1(=O)=O` is “inactive”; for `O=CCCCC=O` it is “inactive”. Take `COCCc1ccc(OCC(O)CNC(C)C)cc1` (stereo not given): the Potency entry is “inactive”. The entry for `CCN(CC)CCOC(=O)c1ccc(N)cc1` is “inactive”; for `CC(C)Cc1ccc(C(C)C(=O)O)cc1` (stereo not given) it is “inactive”; for `O=c1c(-c2ccc(O)cc2)coc2cc(O)cc(O)c12` it is “inactive”.

Take `CCc1ccc(CCOc2ccc(CC3SC(=O)NC3=O)cc2)nc1` (stereo not given): the Potency result is “inactive”. Turning to `Cc1nnc(NS(=O)(=O)c2ccc(N)cc2)s1`, the Potency result was “inactive”.

Values taken from PubChem BioAssay (Tox21).
